Laboratory results as given in PubChem BioAssay (NCATS).
Several values for one entry are separate records, joined by “and”; a condition that tells them apart may be missing. Identical values can stand only once. Records with an inconclusive call do not appear. Activity calls are given as the source filed them. The call rests on the fitted dose curve.

assay: Primary qHTS to identify inhibitors of SARS-CoV-2 cell entry (AID 1645846); conditions: SARS-CoV-2 pseudovirus cell entry assay, luminescence; activity change, negative = inhibition: at 57.1 µM (top of the series) unless noted; further: nearly all actives have a fitted effect of over 45% in size
Procedure, shortened: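 HEK293-ACE2 (Expi293F, stable hACE2), 1500 cells/well, o/n 37C; cpd 23 nL pin, 1 h; MLV-PP w/ SARS-CoV-2-S (Wuhan-Hu-1, Δ19 C-term); 48 h 37C; Bright-Glo luminescence; normalized vs S-PP and bald PP.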
Potency means the concentration at half of the fitted maximal effect.

Row | SMILES | activity change, negative = inhibition | Potency
1 | COc1cc(CNC(=O)CCCC/C=C/C(C)C)ccc1O | -28.1% and -35.9% | 
2 | C[C@H]1O[C@@H](O[C@H]2[C@@H](O)C[C@H](O[C@H]3[C@@H](O)C[C@H](O[C@H]4CC[C@@]5(C)[C@H](CC[C@@H]6[C@@H]5C[C@@H](O)[C@]5(C)[C@@H](C7=CC(=O)OC7)CC[C@]65O)C4)O[C@@H]3C)O[C@@H]2C)C[C@H](O)[C@@H]1O | -96.3% and -94.1% | 
3 | CO[C@H](C(=O)[C@@H](O)[C@@H](C)O)C1Cc2cc3cc(O[C@H]4C[C@@H](O[C@H]5C[C@@H](O)[C@H](O)[C@@H](C)O5)[C@@H](O)[C@@H](C)O4)c(C)c(O)c3c(O)c2C(=O)[C@H]1O[C@H]1C[C@@H](O[C@H]2C[C@@H](O[C@H]3C[C@](C)(O)[C@H](O)[C@@H](C)O3)[C@H](O)[C@@H](C)O2)[C@H](O)[C@@H](C)O1 (some centres not stated) | -92.7% | 
4 | CO[C@H]1C[C@@H]2CC[C@@H](C)[C@@](O)(O2)C(=O)C(=O)N2CCCC[C@H]2C(=O)O[C@H]([C@@H](C)C[C@@H]2CC[C@@H](O)[C@H](OC)C2)CC(=O)[C@H](C)/C=C(\C)[C@@H](O)[C@@H](OC)C(=O)[C@H](C)C[C@H](C)/C=C/C=C/C=C/1C |  | 20 µM (active)
5 | COc1cc([C@@H]2c3cc4c(cc3C(O[C@@H]3O[C@@H]5CO[C@@H](c6cccs6)OC5[C@H](O)[C@H]3O)C3COC(=O)[C@@H]32)OCO4)cc(OC)c1O (some centres not stated) | -95.7% | 
6 | COc1ccc2c(c1)OC(C)(C)C(c1ccccc1)C2c1ccc(OCCN2CCCC2)cc1 (configuration not stated) |  | 15.8 µM (active)
7 | NCCS[As](SCCN)c1ccc(Nc2nc(N)nc(N)n2)cc1 | -25.6% | 
